Test results published in PubChem BioAssay (NCATS).
Results filed as inconclusive are left out. Values without a mark were called inactive. The source made the active and inactive calls. Calls come from the whole dose curve.

Assay: VSVG counterscreen qHTS to identify inhibitors of SARS-CoV-2 cell entry (AID 1645847); note: nearly all actives have a fitted effect of over 65% in size
Conditions: VSV-G pseudotyped particle entry, luciferase; series mostly up to 57.2 µM; activity change, negative = inhibition: at the top concentration
From the text: Assay Provider: Wei Zheng, Ph.D.
National Center for Advancing Translational Sciences, National Institute of Health, Rockville, MD.
SARS-CoV-2 spike protein, within the viral envelope, mediates viral attachment and infection of host cells. The SARS-CoV-2 spike protein specifically binds to the host receptor ACE2 (Angiotensin-converting enzyme 2). This interaction promotes endocytosis of the viral particle, additional events lead to viral-host cell membrane fusion and release of the viral contents, allowing viral replication.
While SARS-CoV-2 requires BSL-3 facilities for live virus work, pseudotyped partices (PP) that incorporate SARS-CoV-2 spike proteins without replication elements could facilitate studies on viral entry mechanisms in a BSL-2 setting. This PP cell entry assay could also enable screening of small molecule compound libraries in BSL-2 setting to identify inhibitors of SARS-CoV-2 cell entry.
SEQUENCE No. (e.g., 1, 2, 3, etc.); […] (e.g., Cells, Incubation, Reagent, etc.); VALUE and DESCRIPTION.
1. Cells. Seed 1500 HEK293-ACE2 cells (Expi293F with stable expression of human ACE2) in 2 microL/well media (DMEM, 10% FBS, 1x L-glutamine, 1x Pen/Strep, 1 ug/ml puromycin) in white 1536-well assay plates (Greiner #782073).
2. Incubation. Incubate at 37 degrees C with 5% CO2 overnight (~16 h).
3. Compound. Dispense 23 nL/well compounds in DMSO via pin transfer.
4. Incubation. Incubate for 1 h at 37C 5% CO2.
5. Reagent. Dispense 2 microL/well of vesicular stomatitis virus G glycoprotein (VSV-G) pseudotyped particles (PP). [a] PPs are produced with murine leukemia virus pseudo-typing.
6. Centrifugation. […]
7. Incubation. Incubate at for 48 h at 37C 5% CO2
8. Centrifugation. Remove supernatant with gentle centrifugation using a Blue Washer (BlueCat Bio).
9. Reagent. Dispense 4 microL/well of Bright-Glo Luciferase detection reagent (Promega #E2620).
10. Incubation. Incubate for 5 min at room temperature.
11. Detection. Read luminescence signal (ViewLux plate reader, PerkinElmer). Data was normalized with wells containing VSV-G PP as 100%, and wells containing bald PP (no fusion protein) as 0%.
% is set by controls: 0 for no effect and ±100 for the full control effect; potency is the fitted concentration of half-maximal effect.

Row | SMILES | Potency | activity change, negative = inhibition [%]
1 | CS(=O)(=O)c1cccc(CNc2nc(Nc3ccc4c(c3)CCC(=O)N4)ncc2C(F)(F)F)c1 | 4.29 µM (active) | 
2 | CNC(=O)c1cc(Oc2ccc(NC(=O)Nc3ccc(Cl)c(C(F)(F)F)c3)c(F)c2)ccn1 | 10.8 µM (active) | 
3 | Cc1cc(Nc2cc(N3CCN(C)CC3)nc(Sc3ccc(NC(=O)C4CC4)cc3)n2)n[nH]1 | 0.215 µM (active) | 
4 | COc1cc([C@@H]2c3cc4c(cc3[C@@H](O)C3COC(=O)C32)OCO4)cc(OC)c1O (stereo partly specified) | 0.541 µM (active) | 
5 | COc1cc2nccc(Oc3ccc(NC(=O)C4(C(=O)Nc5ccc(F)cc5)CC4)cc3)c2cc1OC | 8.57 µM (active) | 
6 | COc1ccc(C(=O)c2c(C)n(CCN3CCOCC3)c3cc(I)ccc23)cc1 | 30.4 µM (active) | 
7 | CC(=O)c1c(C)c2cnc(Nc3ccc(N4CCNCC4)cn3)nc2n(C2CCCC2)c1=O | 6.81 µM (active) | 
8 | CC(C)(C)c1cnc(CSc2cnc(NC(=O)C3CCNCC3)s2)o1 | 1.92 µM (active) | 
9 | CCc1c(C(=O)C(N)=O)c2c(OCC(=O)O)cccc2n1Cc1ccccc1 |  | -26.2
10 | CN(c1ncccc1CNc1nc(Nc2ccc3c(c2)CC(=O)N3)ncc1C(F)(F)F)S(C)(=O)=O | 2.15 µM (active) | 
11 | CC(=O)Nc1ccc([C@H](C)C(=O)Nc2ncc(C(C)C)s2)cc1 | 13.6 µM (active) | 
12 | CCCCOCCOc1nc(-c2ccc(C(=O)O)c(F)c2)sc1C |  | 0
13 | O=c1[nH]c(-c2ccc(C(F)(F)F)cc2)nc2c1CSCC2 | 1.92 µM (active) | 
14 | O=C(O)c1ccc2c(c1)nc(Nc1cccc(Cl)c1)c1ccncc12 | 2.15 µM (active) | 
15 | CC(C)[C@H](C(=O)Nc1ccc(C(=O)NO)cc1)c1ccccc1 | 30.4 µM (active) | 
16 | COc1c(Cl)cc2c([nH]c3cnccc32)c1NC(=O)c1cccnc1C |  | -21.2
17 | CN1CC[C@@H](c2c(O)cc(O)c3c(=O)cc(-c4ccccc4Cl)oc23)[C@@H](O)C1 | 1.36 µM (active) | 
18 | Cc1ccc(C(N)=O)cc1Nc1nccc(-c2cn(C(C)C)c3cnccc23)n1 | 2.15 µM (active) | 
19 | COc1ccc(-c2c(-c3ccc(O)cc3O)n[nH]c2C)cc1 | 12.4 µM (active) | 
20 | Cc1n[nH]c(C)c1Cc1sc2c(c1C(=O)N1C[C@H](O)CO1)c(=O)n(C)c(=O)n2CC(C)C | 1.24 µM (active) | 
21 | Cc1cc(Nc2nc(N[C@@H](C)c3ncc(F)cn3)ncc2Cl)n[nH]1 | 6.81 µM (active) | 
22 | CCCS(=O)(=O)Nc1ccc(F)c(C(=O)c2c[nH]c3ncc(-c4ccc(Cl)cc4)cc23)c1F | 21.5 µM (active) | 
23 | O=C(c1cc(Cc2n[nH]c(=O)c3ccccc23)ccc1F)N1CCN(C(=O)C2CC2)CC1 | 21.5 µM (active) | 
24 | O=C(Nc1ccncc1)C(=O)c1cn(Cc2ccc(Cl)cc2)c2ccccc12 | 0.961 µM (active) | 
25 | COc1cc(Nc2ncc3c(n2)-c2ccc(Cl)cc2C(c2c(F)cccc2OC)=NC3)ccc1C(=O)O | 0.108 µM (active) | 
26 | N#CCNC(=O)c1ccc(-c2ccnc(Nc3ccc(N4CCOCC4)cc3)n2)cc1 | 6.81 µM (active) | 
